Source: PubChem
ELG1 DNA repair – qHTS screen for small molecules that inhibit ELG1-dependent DNA repair in human embryonic kidney (HEK293T) cells expressing luciferase-tagged ELG1. HEK293T ELG1-luciferase reporter, luminescence, 16 h; DNA damage induced by 5-fluorouridine. Potency, µM (titrated, usually from 46.1 µM), inactives show at the top dose activity change, negative = inhibition, most hits filed as inhibitors. 2.3% of 330,000 active; also: % is scaled to controls: 0 for no effect and ±100 for the full control effect; nearly all actives have a fitted effect of over 55% in size
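Luminescence from the luciferase reporter, measured 30 min after ONE-Glo reagent at room temperature, was the read-out. Beforehand, 2,000 cells per well were exposed for 16 hr at 37 °C to 5-fluorouridine together with compound or vehicle.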
PKM2 activator – qHTS Assay for Activators of Human Muscle isoform 2 Pyruvate Kinase; Potency, µM (highest dose often 57.5 µM), for the others: top-dose activation, most hits filed as activators; 0.34% of 260,000 active; purified PKM2, Kinase-Glo ATP luminescence, activation; response scale: 0% is enzyme alone, no compound; Pyruvate kinase PKM (Homo sapiens), P14618; also: % is scaled to controls: 0 for no effect and ±100 for the full control effect; nearly all actives have a fitted effect of over 55% in size
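hPK-M2, >95% pure; 0.1 mM ADP / 0.5 mM PEP final; imidazole pH7.2 buffer w/ 7 mM MgCl2, 50 mM KCl; 1 h RT; Kinase-Glo lum. Intermediate enzyme activity for dual inhibitor/activator qHTS.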
Tb PGK inh – qHTS Assay to Find Inhibitors of Phosphoglycerate Kinase; Phosphoglycerate kinase, glycosomal (Trypanosoma brucei brucei), P07378; PGK/GAPDH coupled, Kinase-Glo luminescence, 60 min; Potency, µM (doses to about 57.5 µM), without a hit: top-dose activity change, negative = inhibition, usual class: inhibitors; 0.043% of 380,000 active; AID 602233, 2012; also: % is scaled to controls: 0 for no effect and ±100 for the full control effect; nearly all actives have a fitted effect of over 60% in size
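Luminescent ATP detection (Kinase-Glo Plus) follows a 60-minute room-temperature incubation, with wells lacking PGK as controls. Buffer: 100 mM TEA (pH 7.6), 5 mM MgCl2, 0.01% Tween-20. Coupling enzyme GAPDH (100 nM final) supplies unstable 1,3-BPG in-well.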
Rango dissoc inh – qHTS Assay for Inhibitors of RanGTP induced Rango (Ran-regulated importin-beta cargo) - Importin beta complex dissociation; Snurportin-1 (Homo sapiens) + GTP-binding nuclear protein Ran (Homo sapiens) + Importin …; Biochemical FRET Rango-importin beta, RanGTP-induced dissociation; Potency, µM (titrated, usually from 46.1 µM), inactives show at the top dose activity change, negative = inhibition; 0.071% of 340,000 active; calls by dose curve; also: % of control where 0% means no effect; nearly all actives have a fitted effect of over 45% in size
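Rango FRET biosensor (snurportin-1 IBB flanked by N-terminal EYFP and C-terminal CFP10) at 0.1 uM, with 0.25 uM importin beta in PBS, 1mM DTT, 0.02% Tween-20, 0.1% BSA. 0.6 uM Ran, 2mM GTP and 0.2 uM RCC1 were then added for 45 min at room temperature. Inhibition read as loss of FRET rise.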
Rango-impB inh – qHTS Assay for Inhibitors of Rango (Ran-regulated importin-beta cargo) - Importin beta complex formation | Importin subunit beta-1 (Homo sapiens), Q14974 | Rango CFP/YFP FRET sensor + importin beta, 45 min | Potency, µM (top dose mostly 92.2 µM), for inactives: at the highest dose inhibition of complex formation | 0.031% of 340,000 active; calls by dose curve;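 also: 0% = DMSO wells and 100% = buffer wells lacking importin beta; nearly all actives have a fitted effect of over 15% in size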
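FRET biosensor Rango (snurportin 1 IBB between N-terminal EYFP and C-terminal Cerulean), 50 nM in PBS/1 mM DTT/0.02% Tween-20/0.1% BSA, preincubated 5 min RT with compound; 0.125 microM importin beta added, 45 min RT, CFP/YFP FRET ratio read.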
Tb PFK inh – qHTS Assay to Find Inhibitors of T. brucei phosphofructokinase | AID 485367, 2010 | T. brucei PFK, ADP-Glo luminescence | Potency, µM (top dose mostly 57.5 µM), inactives show at the highest dose activity, negative = inhibition, most hits filed as inhibitors | 0.17% of 330,000 active | ATP-dependent 6-phosphofructokinase (Trypanosoma brucei brucei), O15648;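 also: 0% = uninhibited 1x PFK enzyme wells and -100% = no-enzyme wells; nearly all actives have a fitted effect of over 60% in size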
Target sequence (O15648 whole entry, looked up): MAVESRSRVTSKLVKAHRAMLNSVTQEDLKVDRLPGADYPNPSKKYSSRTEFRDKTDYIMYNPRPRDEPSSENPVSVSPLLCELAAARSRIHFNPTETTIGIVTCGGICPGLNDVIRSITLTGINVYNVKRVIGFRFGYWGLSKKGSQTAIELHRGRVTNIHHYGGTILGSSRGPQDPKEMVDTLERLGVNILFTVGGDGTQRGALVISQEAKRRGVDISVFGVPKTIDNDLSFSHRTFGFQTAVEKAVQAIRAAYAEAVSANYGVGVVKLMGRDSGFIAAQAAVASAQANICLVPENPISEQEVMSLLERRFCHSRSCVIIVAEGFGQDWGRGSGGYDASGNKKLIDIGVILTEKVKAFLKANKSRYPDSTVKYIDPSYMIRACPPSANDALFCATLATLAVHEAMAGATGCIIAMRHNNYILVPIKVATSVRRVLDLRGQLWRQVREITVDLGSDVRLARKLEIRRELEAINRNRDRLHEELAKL
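ADP-Glo luminescence quantified ADP after 45 min at room temperature, with 1.25 nM T. brucei PFK, 0.1 mM ATP and 0.5 mM fructose-6-phosphate in pH 8.0 TEA buffer. qHTS titrations up to 57 µM; curves classified by quality.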
* marks the source's active call; other numbers are inactive results; i = inactive; u = inconclusive; x = no result shown. Most compounds without a hit are left out; they make up all but 2.4% or so of the library. Unless noted, calls follow the shape of the dose curve; as a rule, active = well fitted curve in the direction sought with a large enough effect; inconclusive = small, poorly fitted or top-dose-only effect, or another doubt; inactive = no such curve, though single readings can be large; an effect the other way counts as inactive or inconclusive. Potency is read from the fitted curve at half-maximal effect.

SMILES	ELG1 DNA repair	PKM2 activator	Tb PGK inh	Rango dissoc inh	Rango-impB inh	Tb PFK inh
COc1ccccc1Cn1nnc2c(=O)[nH]c(C3CCN(C(=O)c4ccc(F)cc4)CC3)nc21	u	-1%	0%	14%	8%	1%
O=C(c1cc(S(=O)(=O)N2CCCC2)c[nH]1)N1CCN(c2cccc(Cl)c2)CC1	x	x	-3%	x	x	x
O=C(CCN1C(=O)c2ccccc2S1(=O)=O)Nc1ccc(Cl)cc1	-5%	0%	i	-4%	0%	-4%
CC(C)(O)C#Cc1ccc(CNC[C@H]2O[C@@H](n3cnc4c(N)ncnc43)[C@H](O)[C@@H]2O)s1	u	x	i	6%	-1%	-3%
O=S(=O)(NCC1CCC(NS(=O)(=O)c2c(F)cccc2F)CC1)c1ccc2c(c1)OCCO2 (stereo not given)	8%	x	-4%	13%	2%	6%
O=C(NCc1ccccn1)C(=O)NCC1OCCN1S(=O)(=O)c1ccc(F)cc1 (stereo not given)	6%	0%	1%	10%	2%	-26%
CCCCCN1CC(=O)N2[C@@H](Cc3c([nH]c4ccccc34)C2(C)C)C1=O	3%	x	6%	14%	u	-12%
COc1cc(SC)ccc1C(=O)N1CCN(c2ccccc2)CC1	-9%	7%	4%	-5%	-1%	-1%
O=C(Oc1ccc2ccc(=O)oc2c1)c1ccco1	25%	3%	-9%	16µM*	u	3%
Nc1ncnc2nc(SCc3ccc(Cl)cc3Cl)[nH]c12	u	11%	2%	1%	5%	4%
C/C(=N\Nc1cc(C)nc(-c2ccccc2)n1)c1cccc([N+](=O)[O-])c1	15µM*	-3%	-9%	6%	4%	0%
Cc1nc(Nc2ccncc2)c2oc3ccccc3c2n1	16µM*	-3%	2%	0%	-1%	1%
N=C1/C(=C\c2ccc(Br)o2)C(=O)N=C2SC(CC(=O)N3CCCCC3)=NN12	8%	-2%	-15%	6.5µM*	u	-20%
O=C(NC1CCCCCCC1)C1CCN(c2nc3ccccc3o2)CC1	16µM*	-7%	9%	-6%	-1%	-10%
CCOC(=O)c1cnn(-c2ccc(NS(=O)(=O)c3ccc(Cl)cc3)cc2)c1C(F)(F)F	23µM*	4%	-5%	1%	1%	1%
CC(=O)Nc1ccc(NC(=O)c2ccc(C3SCC(=O)N3CCc3ccccc3)cc2)cc1 (stereo not given)	23µM*	4%	1%	2%	3%	8%
Cc1ccc(-c2csc(N3CCN(CCCn4c(-c5ccncc5)nc5ccccc54)CC3)n2)cc1	u	-2%	-8%	-5%	-2%	-1%
Cc1ccc(CNS(=O)(=O)c2ccc3c(c2)n(C)c(=O)n3C)cc1	8.2µM*	x	i	-15%	0%	-1%
Cc1cc(C)n2[nH]c(=O)cc2n1	x	x	-5%	x	x	x
CC(=O)c1ccc(Oc2nc(C)nc3c2oc2ccccc23)cc1	x	x	0%	x	x	x
